Measured values reported in PubChem BioAssay.
Several values for one entry are separate records, joined by “and”; a condition that tells them apart may be missing. Equal entries are not always repeated. For some of these results: Potency and affinity values are given separately. Activity calls are given as the source filed them. Rule as the data show it, unless noted: active = parasite load remaining mostly below about 12% (no sharp cut-off); inactive = mostly above about 10%. Bridge positions count the residues as written; N and C are the ends. Square brackets hold non-standard residues; d marks the D form. Peptide text beside a SMILES is read from it. * marks the point of attachment. Octanoyl(6-Me) = CCC(C)CCCCC(=O)*; Dab = NCC[CH](N)C(=O)O

Assays:
[1] = polyglutamine-triggered caspase-3 activation inhibitors, cell-based (AID 1583); conditions: polyglutamine-induced caspase-3 activation, cell assay; stronger effect = higher value;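 tested at 10 µM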
[2] = suppressors of polyQ aggregation in yeast, 75Q-TubU reporter (AID 1593); conditions: Yeast 75Q polyglutamine aggregation reporter
[3] = rescue of polyQ-huntingtin neuronal dysfunction in worms, whole organism, C. elegans mechanosensory neurons, N-terminal huntingtin (AID 1599); conditions: touch response, stronger effect = higher value
[4] = inhibitors of mitochondrial cytochrome c release, biochemical, purified mitochondria (AID 1603); conditions: stronger effect = lower value;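 also: mouse liver mitochondria challenged with calcium chloride; signal normalized to the plate average as 100%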
[5] = inhibitors of polyQ protein aggregation (AID 1604); conditions: polyglutamine-induced protein aggregation inhibition assay; stronger effect = higher value; tested at 2.5 µM
[6] = enhancers of glutamate uptake in motor neurons, MN-1 cell line (AID 1612); conditions: MN-1 motor neuron cells, stronger effect = higher value;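 also: tested at 1 µM final; 0% = mean of DMSO vehicle wells on each plate; positive means more glutamate uptake than control and negative means less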
[7] = reducers of polyQ inclusions in PC12 cells, cell-based, NGF-treated PC12, GFPQ80 (AID 1614); conditions: PC12 NGF-treated GFP-polyQ80 inclusion reduction;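 also: lower means fewer inclusions and 0 means no inclusions at all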
[8] = suppressors of polyglutamine aggregation in yeast, 75Q-TubH (AID 1616); conditions: S. cerevisiae 75Q-TubH polyglutamine aggregation suppression; stronger effect = higher value
[9] = liver-stage malaria parasite growth inhibition, primary screen, cell-based, HepG2, luciferase luminescence, HepG2 viability (AID 624349);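 also: 100% = mean of DMSO negative control wells on the same plate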; conditions: P. berghei liver stage in HepG2, luciferase luminescence, concentration not given here; parasite load remaining: stronger effect = lower value; viability: measured here: HepG2 viability without parasites
[10] = biological target: 6-phosphogluconate dehydrogenase, decarboxylating (Homo sapiens) (UniProt P52209); assay: 6PGD enzyme inhibitors, primary screen, biochemical, human, recombinant enzyme, NADPH absorbance (AID 1159550;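 active = at least 20% inhibition of 6-phosphogluconate dehydrogenase activity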); conditions: recombinant 6PGD, NADPH absorbance 341 nm; at 10 µM; stronger effect = higher value
6-phosphogluconate dehydrogenase, decarboxylating (Homo sapiens), sequence (P52209 whole entry, looked up): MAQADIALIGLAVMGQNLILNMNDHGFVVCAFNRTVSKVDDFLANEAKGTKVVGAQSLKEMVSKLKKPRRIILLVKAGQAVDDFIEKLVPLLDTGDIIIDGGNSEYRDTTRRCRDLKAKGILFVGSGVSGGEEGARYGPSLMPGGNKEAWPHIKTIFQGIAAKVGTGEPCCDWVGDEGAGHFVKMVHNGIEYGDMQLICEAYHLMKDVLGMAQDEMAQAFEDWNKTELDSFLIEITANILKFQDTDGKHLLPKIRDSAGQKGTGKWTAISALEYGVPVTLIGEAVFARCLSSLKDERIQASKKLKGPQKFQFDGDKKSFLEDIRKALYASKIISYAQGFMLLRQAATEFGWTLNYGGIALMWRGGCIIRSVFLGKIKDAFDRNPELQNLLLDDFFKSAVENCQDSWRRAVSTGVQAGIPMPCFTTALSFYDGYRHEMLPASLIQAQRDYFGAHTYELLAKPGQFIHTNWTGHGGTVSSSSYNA

[11] = differential killing of epithelial or mesenchymal cells, primary screen, imaging, PC-3E GFP, TEM4-18 mCherry, co-culture (AID 1345086;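 active = compounds killing one labelled cell type while sparing the other, by normalised counts and ratio limits, not self-fluorescent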;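 as to all read-outs here: cells exposed to compound for 72 h before imaging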;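 as to red/green cell ratio (normalised): normalised mesenchymal count divided by normalised epithelial count so high means epithelial killing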); conditions: imaging cell counts, at 1 µM; for red/green cell ratio (normalised): actives lie on both sides, counts scaled to control wells, 1 = unselective
[12] = sensitizers of A549 cells to miR-34 induction, primary screen, imaging, A549 dox-inducible miR-34, nuclei and caspase counts (AID 1347080;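 active = compounds whose cell count with miR-34 switched on is under 0.7 times the count with it off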); conditions: A549 miR-34 inducible, Hoechst nuclei count, 48 h
[13] = biological target: NAD(+) hydrolase SARM1 (Homo sapiens) (UniProt Q6SZW1); assay: SARM1 TIR NADase inhibitors, cell lysate, NAD-Glo luminescence (AID 1508614;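 active = compound whose remaining NAD level is above about 45 nM, limit read from the data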;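 also: higher remaining NAD means stronger inhibition of SARM1 NADase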); conditions: SAM-TIR HEK293T lysate NADase, at 1 µM, stronger effect = higher value
NAD(+) hydrolase SARM1 (Homo sapiens), sequence (Q6SZW1 whole entry, looked up, the tested form may be a part): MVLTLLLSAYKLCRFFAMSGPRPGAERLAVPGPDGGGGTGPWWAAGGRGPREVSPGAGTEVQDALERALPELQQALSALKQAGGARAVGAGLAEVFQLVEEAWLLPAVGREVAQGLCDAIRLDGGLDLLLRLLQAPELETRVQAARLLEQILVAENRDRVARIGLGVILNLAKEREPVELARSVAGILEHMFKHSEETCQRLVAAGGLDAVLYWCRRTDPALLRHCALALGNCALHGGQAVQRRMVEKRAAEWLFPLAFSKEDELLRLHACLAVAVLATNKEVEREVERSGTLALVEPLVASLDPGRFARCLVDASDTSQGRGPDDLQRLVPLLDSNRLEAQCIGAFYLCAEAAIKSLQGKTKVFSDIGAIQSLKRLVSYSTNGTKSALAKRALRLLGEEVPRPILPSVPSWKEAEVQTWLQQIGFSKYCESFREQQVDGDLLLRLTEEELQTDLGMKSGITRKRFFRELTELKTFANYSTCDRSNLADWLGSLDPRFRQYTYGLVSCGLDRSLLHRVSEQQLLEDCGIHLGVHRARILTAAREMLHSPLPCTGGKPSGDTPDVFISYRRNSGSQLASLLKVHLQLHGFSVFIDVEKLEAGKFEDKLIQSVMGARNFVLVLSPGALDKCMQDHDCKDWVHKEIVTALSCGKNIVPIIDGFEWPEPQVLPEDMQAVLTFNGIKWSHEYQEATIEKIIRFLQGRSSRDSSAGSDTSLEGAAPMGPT

[14] = biological target: Mitogen-activated protein kinase 7 (Homo sapiens) (UniProt Q13164); assay: ERK5 transactivation activators in reporter cells, primary screen, cell-based, HTS (AID 1508626;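 active = luciferase signal above three times the same-plate solvent-only control wells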;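 also: luciferase driven by Gal4-ERK5 fusion binding five Gal4 sites before minimal TATA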); conditions: HeLa Gal4-ERK5 transactivation, 18 h, at 5 µM, stronger effect = higher value
Mitogen-activated protein kinase 7 (Homo sapiens), sequence (Q13164 whole entry, looked up, the tested form may be a part): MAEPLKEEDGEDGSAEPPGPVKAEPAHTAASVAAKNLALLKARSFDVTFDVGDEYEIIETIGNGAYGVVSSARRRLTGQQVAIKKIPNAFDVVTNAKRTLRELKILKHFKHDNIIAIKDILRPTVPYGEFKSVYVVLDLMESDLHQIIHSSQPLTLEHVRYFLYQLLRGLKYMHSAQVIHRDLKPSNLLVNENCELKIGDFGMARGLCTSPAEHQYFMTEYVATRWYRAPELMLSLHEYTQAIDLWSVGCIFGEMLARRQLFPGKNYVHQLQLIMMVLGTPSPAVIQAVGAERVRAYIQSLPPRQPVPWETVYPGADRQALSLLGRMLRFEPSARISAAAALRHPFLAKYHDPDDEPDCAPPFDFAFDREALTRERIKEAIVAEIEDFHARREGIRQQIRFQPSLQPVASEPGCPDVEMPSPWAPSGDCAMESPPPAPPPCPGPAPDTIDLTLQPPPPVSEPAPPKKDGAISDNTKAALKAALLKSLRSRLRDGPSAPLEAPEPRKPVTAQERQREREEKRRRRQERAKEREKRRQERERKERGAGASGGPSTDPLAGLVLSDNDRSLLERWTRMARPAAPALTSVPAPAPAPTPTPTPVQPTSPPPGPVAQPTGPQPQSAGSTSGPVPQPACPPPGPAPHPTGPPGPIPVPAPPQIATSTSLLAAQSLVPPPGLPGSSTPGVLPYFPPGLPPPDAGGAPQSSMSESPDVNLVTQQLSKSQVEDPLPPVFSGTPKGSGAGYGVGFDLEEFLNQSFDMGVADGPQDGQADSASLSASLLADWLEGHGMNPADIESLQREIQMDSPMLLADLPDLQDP

[15] = viability rescue of complex I mutant cybrids, primary screen, cell-based, galactose medium, ATP luminescence (AID 1645843;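 active = z-score of at least 1.8 in each of two replicates, scored against plate mean and spread of sample wells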;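 also: positive z means more ATP and so rescue of galactose-driven cybrid death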); conditions: complex I mutant cybrid cells, 72 h, stronger effect = higher value
[16] = measured here: epithelial PC-3E GFP cell survival
[17] = measured here: mesenchymal TEM4-18 mCherry cell survival
[18] = stronger effect = lower value, cell number ratio, induced over uninduced
[19] = measured here: relative caspase fold change +Dox/-Dox
[20] = measured here: total cells with miR-34 induction, stronger effect = lower value
[21] = measured here: total cells without miR-34 induction

With `CCC(C)CCCCC(=O)NC(CCN)C(=O)NC(C(=O)NC(CCN)C(=O)NC1CCNC(=O)C(C(C)O)NC(=O)C(CCN)NC(=O)C(CCN)NC(=O)C(CC(C)C)NC(=O)C(Cc2ccccc2)NC(=O)C(CCN)NC1=O)C(C)O` (centres undefined) ({Octanoyl(6-Me)}-[Dab]T[Dab][Dab][Dab]FL[Dab][Dab]T; lactam 4-C; configuration not given here) the inhibition [1] was 15%, the score [2] was 0.73 and the rescue above control [3] was 0. It also gave a cytochrome c release ratio [4] of 7.61, an inhibition of aggregation [5] of 70.5% and a glutamate uptake change [6] of -11.7%. The inclusion score [7] was 2, the aggregation suppression score [8] was 0.739 and the parasite load remaining [9] was 82.5% (inactive) and 41.4% (inactive). For the same compound, the viability [9] was 77.7% and 91.4%, the inhibition [10] was 11% (inactive) and the red/green cell ratio (normalised) [11] was 1.23 (inactive). For the same compound, the normalised cell number [11, 16] was 0.93, the normalised cell number [11, 17] was 1.14 and the fold change [12, 18] was 0.886 (inactive). The fold change [12, 19] was 2.98, the cell count [12, 20] was 11700 and the cell count [12, 21] was 13200. The remaining NAD [13] was 10 nM (inactive).
Compound `CN1C(CC(=O)c2ccccc2)CCCC1CC(O)c1ccccc1` (centres undefined) has an inhibition [1] of 17.8%, a score [2] of 1.4 and a rescue above control [3] of -4.31. It also gave a cytochrome c release ratio [4] of 0.5, an inhibition of aggregation [5] of 65.4% and a glutamate uptake change [6] of 3.53%. The inclusion score [7] was 2, the aggregation suppression score [8] was 1.27 and the parasite load remaining [9] was 97.3% (inactive). The viability [9] was 69.7%, the inhibition [10] was -10.3% (inactive) and the red/green cell ratio (normalised) [11] was 1.04 (inactive). For the same compound, the normalised cell number [11, 16] was 0.88, the normalised cell number [11, 17] was 0.92 and the fold change [12, 18] was 0.965 (inactive). It also gave a fold change [12, 19] of 1.77, a cell count [12, 20] of 10200 and a cell count [12, 21] of 10600. For the same compound, the remaining NAD [13] was 10 nM (inactive), the luciferase signal [14] was 268 AU (active) and the z-score [15] was 0.16 (inactive).
For `CCCCCCCCCc1ccc(OCCOCCOCCOCCOCCOCCOCCOCCOCCO)cc1`, the parasite load remaining [9] was -0.79% (active), the viability [9] was 85% and the inhibition [10] was -15.2% (inactive). For the same compound, the red/green cell ratio (normalised) [11] was 1.03 (inactive), the normalised cell number [11, 16] was 1.14 and the normalised cell number [11, 17] was 1.18. For the same compound, the fold change [12, 18] was 0.78 (inactive), the fold change [12, 19] was 2.5 and the cell count [12, 20] was 2440. The cell count [12, 21] was 3120, the remaining NAD [13] was 10 nM (inactive) and the luciferase signal [14] was 40 AU (inactive).
With `CC(C)c1nc(N(C)S(C)(=O)=O)nc(-c2ccc(F)cc2)c1/C=C/[C@@H](O)C[C@@H](O)CC(=O)O` the parasite load remaining [9] was 73.5% (inactive) and 60.1% (inactive), the viability [9] was 86.4% and 101% and the inhibition [10] was 1.44% (inactive). The red/green cell ratio (normalised) [11] was 0.94 (inactive), the normalised cell number [11, 16] was 1.08 and the normalised cell number [11, 17] was 1.02. The fold change [12, 18] was 0.858 (inactive), the fold change [12, 19] was 2.33 and the cell count [12, 20] was 12000. The cell count [12, 21] was 13900, the remaining NAD [13] was 10 nM (inactive) and the luciferase signal [14] was 48 AU (inactive).
For `COc1ccc2c(c1OC)C(=O)O[C@H]2[C@H]1c2c(cc3c(c2OC)OCO3)CCN1C`, the parasite load remaining [9] was 93.3% (inactive) and 73.1% (inactive), the viability [9] was 64.7% and 94.8% and the inhibition [10] was 4.17% (inactive). For the same compound, the red/green cell ratio (normalised) [11] was 1.15 (inactive), the normalised cell number [11, 16] was 1.08 and the normalised cell number [11, 17] was 1.24. For the same compound, the fold change [12, 18] was 0.877 (inactive), the fold change [12, 19] was 1.33 and the cell count [12, 20] was 8940. The cell count [12, 21] was 10200.
For `COc1cc(O)c(C)c(O)c1`, the inhibition [10] was 5.9% (inactive), the red/green cell ratio (normalised) [11] was 0.94 (inactive) and the normalised cell number [11, 16] was 1.19. For the same compound, the normalised cell number [11, 17] was 1.12 and the luciferase signal [14] was 48 AU (inactive).
